# Compound activity (PubChem BioAssay)
# CHO-K1 Ca antag = counter-screen for M1 antagonists: effect in parental CHO-K1 cells; ATP-induced calcium, Fluo-8 fluorescence; inhibition, % at 3 µM; 0.6% of 360,000 active; AID 602250;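 active = inhibition above a per-plate cutoff, the plate's mean sample inhibition plus 3 SD, cut at about 24% in these data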;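 note: 0% = DMSO plus EC80 ATP and 100% = DMSO alone without ATP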
# CHRM1 antagonist = human M1 muscarinic receptor antagonists, primary screen, CHO-K1 cells, Fluo-8 calcium fluorescence, 1536-well. Muscarinic acetylcholine receptor M1 (Homo sapiens), P11229. CHO-K1 hM1, ACh EC80 antagonist. inhibition, % at 3 µM. 1.3% of 360,000 active;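 active = percent inhibition above its own plate's cutoff, namely the mean of that plate's compound wells plus 3 SD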;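 note: peak over basal fluorescence ratio during 140 s after agonist addition; 0% = ACh EC80 plus DMSO and 100% = DMSO alone without agonist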
# Target sequence (P11229 whole entry, looked up): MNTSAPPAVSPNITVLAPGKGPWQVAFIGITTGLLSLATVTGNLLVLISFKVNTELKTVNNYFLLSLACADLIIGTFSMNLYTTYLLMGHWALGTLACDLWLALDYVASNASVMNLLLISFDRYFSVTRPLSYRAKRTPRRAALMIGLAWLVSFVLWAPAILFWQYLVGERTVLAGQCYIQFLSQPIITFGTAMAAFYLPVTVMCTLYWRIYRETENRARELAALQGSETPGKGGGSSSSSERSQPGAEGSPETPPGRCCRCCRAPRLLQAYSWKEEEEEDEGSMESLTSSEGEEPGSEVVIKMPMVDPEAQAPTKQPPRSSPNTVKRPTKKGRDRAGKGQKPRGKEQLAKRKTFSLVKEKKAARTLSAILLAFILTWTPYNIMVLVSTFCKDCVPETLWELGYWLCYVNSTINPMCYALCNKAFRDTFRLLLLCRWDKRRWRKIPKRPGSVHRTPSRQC
# M1 PAM parental = nonselective calcium activators in parental CHO-K1 cells, primary screen, counter-screen for M1 PAM project, cell-based, Fluo-8 calcium fluorescence, full deck, 1536-well | ATP EC20; 0% at ATP EC20, 100% at ATP max | activation, % at 3 µM | 0.02% of 360,000 active | AID 602247, 2012;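 active = activation above the run cutoff, the mean activation of all test compounds plus 3 SD, cut at about 40% in these data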;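 note: peak over basal fluorescence ratio in a 140 s read after ATP addition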
# M1 ag = human M1 muscarinic receptor agonists, primary screen, Fluo-8 calcium fluorescence, CHO-K1 cells, HTS. CHO-K1 hM1, agonist mode; 0% DMSO, 100% acetylcholine EC100. 0.33% of 360,000 active. Muscarinic acetylcholine receptor M1 (Homo sapiens), P11229. activation, % at 3 µM;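 active = activation above the run's mean compound activation plus 3 SD, cut at about 16% in these data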;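 note: peak over basal fluorescence ratio within a 140 s kinetic read after compound addition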
# M1 ag parental = counter-screen for M1 agonists: effect in parental CHO-K1 cells; Fluo-8 calcium fluorescence; scaled to maximal ATP response, vehicle zero; activation, % at 3 µM; 0.48% of 360,000 active; AID 602248, 2012; in the data active = activation above about 15%;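 note: untransfected CHO-K1 host cells lacking M1 receptor as counterscreen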
# CHRM1 PAM = human M1 muscarinic receptor positive allosteric modulators, primary screen, CHO-K1 cells, Fluo-8 calcium fluorescence, 1536-well. Muscarinic acetylcholine receptor M1 (Homo sapiens), P11229. CHO-K1 hM1, ACh EC20; 0% = ACh EC20, 100% = maximal ACh. activation, % at 3 µM. 0.088% of 360,000 active; in the data active = activation above about 19%, passing the limit was not always enough
# * hit, by the source's call; . = not tested or not shown. Compounds with a hit are over-represented: about 2.3% of the library has one in this group of screens.
SMILES,CHO-K1 Ca antag,CHRM1 antagonist,M1 PAM parental,M1 ag,M1 ag parental,CHRM1 PAM
COc1ccc(NC(=O)N[C@@H](Cc2ccccc2)C(=O)NN)cc1,-8,-15,25,-3,1,9
CCCCn1nnnc1C(C1CC1)N1CCN(C/C=C/c2ccccc2)CC1 (configuration not stated),-8,-23,-7,-3,2,6
CCC(C)(C)C(=O)Nc1ncc(S(=O)(=O)c2ccc([N+](=O)[O-])cc2)s1,2,-11,14,16,4,-6
CCOc1ccc(CN(C(=O)c2cc(=O)c3cc(C)cc(C)c3o2)C2CCS(=O)(=O)C2)cc1 (configuration not stated),20,-5,12,2,0,15
CC(C)CC1NC(=O)N(CC(=O)Nc2ccc3c(c2)OCCO3)C1=O (configuration not stated),-10,-4,11,-2,1,6
O=C1CS/C(=N/N=C/c2cccs2)N1Cc1ccc(F)cc1,8,22,2,0,7,-12
Cc1cc(C)c2c(=O)cc(C(=O)NCc3ccccc3)oc2c1,5,5,-4,-4,0,-2
NC(=O)c1ccsc1NC(=O)COC(=O)c1ccc(Cl)cc1,14,11,-4,0,8,-13
O=C(NC(c1ccc(-c2ccccc2)cc1)c1cnccn1)C1CCN(Cc2ccc(Oc3ccccc3)cc2)CC1 (configuration not stated),7,15,9,-4,3,-8
O=C(O)CCc1nnc(SCC(=O)Nc2cccc(C(F)(F)F)c2)[nH]c1=O,-20,-8,25,-7,1,13
COc1cccc(-c2cnc3c(NC=O)cc(-c4ccc(N(C)C)cc4)cn23)c1,25*,15,4,3,14,-1
CCCCCCCCCn1ccc(=N)cc1,-1,40*,5,-8,1,-20
O=C1NC[C@@H](CCCCN2C[C@H](Cc3ccccc3)N(CC3CCCCC3)C(=O)C2=O)N(CC2CCCCC2)C1=O,-18,.,9,.,35*,.
Clc1cccc(CN2CCC(Cc3ccccc3)CC2)c1,-32,11,17,-10,2,-16
CCOC(=O)c1c(C)[nH]c(C(=O)COC(=O)c2ccc(N3CCCC3=O)cc2)c1C,27*,-12,-7,-2,0,7
C/C(=N/NC(=O)c1cccs1)c1ccc(N2CCOCC2)cc1,25*,21,-6,-2,0,-12
CN1CCC2(CC1)N=C(c1ccc(F)cc1)C(=S)N2C(=O)c1ccc(C(C)(C)C)cc1,13,49*,-3,-8,0,-26
OC[C@H]1O[C@@H](O[C@@H]2[C@@H](CO)O[C@@](O)(CO)[C@H]2O)[C@H](O)[C@@H](O)[C@H]1O,27*,-10,-14,-1,0,-3
COc1ccc(NC(=O)COc2ccccc2)cc1Cl,-4,-11,-10,-3,1,8
Cc1ccccc1C(=O)Nc1cccc(C(=O)Nc2ccccc2C(=O)O)c1,26*,7,-21,-2,0,5
C=CCN(CC(O)c1cccc([N+](=O)[O-])c1)C(C)CCc1ccccc1 (configuration not stated),-4,39*,4,-7,0,-24
O=C(NNC(=O)C1CC=CCC1)c1ccccc1Cl (configuration not stated),5,-14,7,2,0,15
CC(C)NC(=O)N1CC(c2ccccc2)C(c2ccc(Cl)cc2)=N1 (configuration not stated),-3,35*,-5,-10,0,-23
CCc1nc2ccc(C(=O)Nc3cccc(NS(C)(=O)=O)c3)cn2c1N(C)C(=O)c1cccc(OC)c1,0,12,18,-5,1,-7
Cn1nc(C(C)(C)C)cc1C(=O)NCc1ccc(N2CCCC2=O)cc1,29*,24,-8,3,11,-13
SMILES,CHO-K1 Ca antag,CHRM1 antagonist,M1 PAM parental,M1 ag,M1 ag parental,CHRM1 PAM
Cc1cccc(CSC(Nc2ccc(F)cc2)=C(C#N)C#N)c1,28*,20,0,3,13,-13
Fc1ccccc1CN1CCCN(C(=S)Nc2cccc(Cl)c2)C1,19,29*,-9,10,8,-13
O=C(c1ccccc1)c1ccc(-n2cnnc2)c([N+](=O)[O-])c1,-20,-10,5,0,22*,6
COc1ccc(N2CCN(CCCNC(=O)C3CCC(CNc4nc(=S)[nH]c5ccccc45)CC3)CC2)cc1 (configuration not stated),-13,-3,2,-7,5,4
COc1cc(CN(C)CC2CCCN(CCc3ccccc3F)C2)cc(Cl)c1OC (configuration not stated),-4,74*,6,-10,0,-27
O=C(COC(=O)/C=C/c1cccc(F)c1)Nc1ccc(Cl)cn1,-15,-3,11,-5,0,3
CC1(C)CC(=O)C(CC(=O)Nc2cc(C(F)(F)F)ccc2Cl)C(=O)C1,-14,-4,16,-1,1,2
CC(CCCC(C)(C)O)NCc1cn[nH]c1-c1ccc2c(c1)OCO2 (configuration not stated),20,10,-10,-3,0,-3
Cc1cccc(C(C)(C)C)c1OCCCCN1CCCC1,-7,-4,22,16*,2,-3
Cc1ccc(NC(=O)c2ccccc2NS(=O)(=O)c2ccc(Cl)s2)cc1S(=O)(=O)N1CCOCC1,22,18,0,-1,16*,-9
COc1ccc(C(=O)C2CCCN(Cc3ccc4nonc4c3)C2)cc1F (configuration not stated),-13,14,13,-5,2,-11
CCN(CC)c1ccc(CN2CCCCCC2)cc1,15,19,-6,-6,0,-13
O=C(COC(=O)C1CCC1)Nc1cc(S(=O)(=O)N2CCOCC2)ccc1Cl,9,0,14,-1,1,1
COc1cccc(N2CCN(C(=S)Nc3ccccc3OC)CC2)c1,-8,-6,10,-4,0,10
COc1ccccc1NC(=O)C1C2C=CC(C2)C1C(=O)NCc1cccnc1 (configuration not stated),26*,18,-9,-2,0,-7
Cc1ccc(C(=O)N2CCSC2=S)cc1,26*,10,-8,-4,-1,-7
Cc1c(NC(=O)Nc2ccc(Cl)c(Cl)c2)c(=O)n(-c2ccccc2)n1C,20,40*,1,-3,5,-2
